Compound activity from PubChem.
The full list was thinned out, with hits kept by preference.
ER stress death: ER stress cell death inhibition | 48,000 compounds, 0.33% hits | relative survival (cellular ATP), % at 15 µg/mL (by protocol) | CSM14.1 thapsigargin ER stress survival, ATP luminescence;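 active = survival measured by cellular ATP above 50% at 15 µg/ml in the first screen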;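 note: cell death triggered by about 15 µM thapsigargin; ATP read 24 h after thapsigargin was added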
Of the large screens only hits and unclear results are named; the others gave an inactive call.

O=C(C1CC1c1ccccc1)N1CCN(C(c2ccccc2)c2ccccc2)CC1 (centres undefined)	ER stress death 103.9
CC(=O)C(C(C)=O)C1c2ccccc2Oc2ccc(Cl)cc21 (centres undefined)	none
CC1(O)CC(=O)C(C(=O)c2ccccc2)C(c2ccc([N+](=O)[O-])cc2)C1C(=O)c1ccccc1 (centres undefined)	none
CC(Oc1ccc(Cl)cc1)C(=O)NN (centres undefined)	none
O=C(Nc1ccc2c(c1)OCO2)c1nn2c(c1Cl)NC(c1cccs1)CC2C(F)(F)F (centres undefined)	none
Cc1nc(C)c(-c2csc(Nc3ccc(O)cc3)n2)s1	none
CCOC(=O)/C(=C/C=C/N(C1CCCCC1)C1CCCCC1)C(C)=O	ER stress death 50.5
CC(C)N/C=C(/c1cc(O)ccc1O)[N+](=O)[O-]	none
Cc1cccc(NC(=O)Cc2ccccc2)c1	none
COc1cccc(C2(c3cccc(OC)c3)CC2C(=O)NCc2ccccc2)c1 (centres undefined)	none
COc1ccc(C2CC(=O)C3=C(C2)Nc2ccccc2NC3c2cccnc2)cc1OC (centres undefined)	none
CCC(C)NC(=O)c1c(-c2ccccc2Cl)noc1C (centres undefined)	none
CC(C)(C)NC(=O)c1cc(NC(=O)c2cccs2)cc(NC(=O)c2cccs2)c1	none
Cc1ccccc1C(=O)NN1C(=O)/C(=C\c2cccs2)SC1=S	none
Cc1ccc(C2(c3ccc(C)cc3)CC2C(=O)Nc2ccncc2)cc1 (centres undefined)	none
O=C(CSc1nnc(CCCN2C(=O)c3cccc4cccc(c34)C2=O)n1-c1ccccc1)NCCCn1ccnc1	none
COc1ccc(C2Nc3ccccc3NC3=C2C(=O)CC(c2ccccc2)C3)cc1OC (centres undefined)	none
C=CCN1C(=O)/C(=C\c2ccc(OCc3ccc(Cl)cc3)cc2)SC1=S	none
O=C(CC(c1ccccc1)c1ccccc1)N1CCN(Cc2ccccc2)CC1	none
COc1ccc(C2CC(=O)C3=C(C2)Nc2ccccc2NC3c2ccc(OCc3ccccc3)c(OC)c2)cc1 (centres undefined)	none
CC(=O)/C=C/c1oc2ccc([N+](=O)[O-])cc2c1-c1ccc(C)o1	none
CCN(CC)c1ccc(Nc2nc(-c3c(C)nc4ccccn34)cs2)cc1	none
CC(CNC(=O)COc1cccc2ccccc12)CN(C)C (centres undefined)	none
CC1(C)CC1(C#Cc1ccccc1)C(=O)O (centres undefined)	none
COc1ccc(NC(=O)CCN2C(=O)/C(=C\c3cccc(OC)c3)SC2=S)cc1	none
COc1cc(Cl)cc(/C=N/NC(=O)/C(=C\c2ccc3c(c2)OCO3)NC(=O)c2ccccc2)c1O	none
O=C1CCCC2=C1C(c1ccc(O)cc1)Nc1ccc(C(=O)c3ccccc3)cc1N2 (centres undefined)	none
COc1ccccc1CNC(=O)c1ccc(F)cc1	ER stress death 100.5
COC(=O)/C(=C\C=C\N(C)c1ccccc1)C(C)=O	none
COc1ccc(C2CC(=O)C3=C(C2)Nc2ccccc2NC3c2cccc(C(F)(F)F)c2)cc1OC (centres undefined)	ER stress death 134.6
O=C(O)C1C2CCC(O2)C1C(=O)N1CCN(C(c2ccccc2)c2ccccc2)CC1 (centres undefined)	none
Fc1ccc(NC(=S)NCC2CCCO2)cc1 (centres undefined)	none
CC(C)CCN(CCN1C(=O)c2ccccc2C1=O)CCN1C(=O)c2ccccc2C1=O	none
O=C1CC(c2ccccc2)CC2=C1C(c1ccc(O)cc1)Nc1ccc(C(=O)c3ccccc3)cc1N2 (centres undefined)	ER stress death 105.8
CCOc1ccccc1NC(=O)c1c(NC(=O)c2ccccc2F)sc2c1CCCCC2	none
O=C(N/N=C/c1cccc([N+](=O)[O-])c1)C(Oc1ccccc1)Oc1ccccc1	none
O=C1NC(=S)N(c2ccc(Cl)cc2)C(=O)/C1=C/C=C/c1ccccc1	none
CCc1ccc(/C=C2/SC(=S)N(CC(=O)O)C2=O)cc1	none
Cc1cc(N2C(=O)NC(=O)/C(=C\C=C\c3ccco3)C2=O)ccc1Br	none
O=C(Nc1ccc(O)cc1)Nc1ccc(Cl)cc1	none
COc1ccc(C2CC(=O)C3=C(C2)Nc2ccccc2NC3c2ccccc2OC)cc1 (centres undefined)	none
CC(C)COc1ccc(C(=O)N/C(=C/c2ccccc2)C(=O)NCC(=O)OCc2ccccc2)cc1	ER stress death 80
O=C(Nc1cccc(C(F)(F)F)c1)c1cnn2c(C(F)(F)F)cc(-c3cccs3)nc12	none
O=C1CCCC2=C1C(c1ccc([N+](=O)[O-])cc1)Nc1ccc(C(=O)c3ccccc3)cc1N2 (centres undefined)	ER stress death 121.3
COc1ccc(NC(=O)c2c(C)c(-c3ccc(C)cc3)nc3ccccc23)c(OC)c1	ER stress death 68
COC(=O)C1C(=O)CC(C)(O)C(C(=O)OC)C1c1ccc(Br)cc1 (centres undefined)	none
COc1ccc(OC)c(NC(=O)c2cc(-c3cccc(Br)c3)nc3ccccc23)c1	none
CCN1C(=O)c2cccc3c(NC(=O)c4ccc(S(=O)(=O)N5CCCCCC5)cc4)ccc1c23	ER stress death 96.4
Cc1ccccc1-n1c(C)cc(/C=N/NC(=O)c2cccnc2)c1C	none
Cc1ccc(C2(c3ccc(C)cc3)CC2C(=O)Nc2cccnc2)cc1 (centres undefined)	ER stress death 78.5
CCOC(=O)c1c(NC(=O)c2nn3c(c2Cl)NC(c2cccs2)CC3C(F)(F)F)sc2c1CCC2 (centres undefined)	none
Cc1cc2nc(-c3cc(NC(=O)Cc4ccccc4)ccc3O)oc2cc1C	none
COc1ccc(N2C(=O)NC(=O)/C(=C/c3cccn3-c3cccc([N+](=O)[O-])c3)C2=O)cc1	none
CCOc1ccc(C(=O)Nc2ccc(Cl)c(-c3nc4ccccc4[nH]3)c2)cc1Cl	ER stress death 64.7
O=C(N/N=C/c1cc([N+](=O)[O-])cc(Br)c1O)c1ccncc1	none
O=S(=O)(O)c1ccc2c(c1)C(S(=O)(=O)O)CC(=N\O)/C2=N/O (centres undefined)	none
Fc1ccccc1OCCCCCN1CCCCC1	none
CCOc1ccccc1NC(=O)c1c(NC(=O)c2ccc(C)cc2)sc2c1CCCC2	none
CCN(CC)c1ccc(Nc2nc(-c3sc(N)nc3C)cs2)cc1	ER stress death 72.2
Cc1ccccc1C(=O)N1CCN(Cc2ccccc2)CC1	none
O=C(N/C(=C/c1cccs1)c1nc2ccccc2[nH]1)c1ccccc1	none
Cc1cc(/C=C2/SC(=S)NC2=O)c(C)n1-c1ccc(N2CCOCC2)cc1	none
CCOc1ccccc1NC(=O)c1c(NC(=O)c2cccc(F)c2)sc2c1CCCCC2	ER stress death 52.6
O=C(N/N=C/c1ccc(Cl)c([N+](=O)[O-])c1)/C(=C\c1ccc2c(c1)OCO2)NC(=O)c1ccccc1	ER stress death 81
C=CCN1C(=O)/C(=C\c2cc(Br)c(OCc3ccc(F)cc3)c(OCC)c2)SC1=S	none
CCOc1ccc(C(=O)Nc2cc(Cl)cc(Cl)c2)cc1Cl	none
COc1ccc(OC)c(-c2nc(-c3ccccc3)c(-c3cccs3)[nH]2)c1	none
O=C(C(c1ccccc1)c1ccccc1)N1CCN(Cc2ccc(F)cc2)CC1	ER stress death 63
Cc1ccc(C(=O)N/C(=C/c2cccs2)c2nc3ccccc3[nH]2)cc1	ER stress death 61.5
O=C(C(c1ccccc1)c1ccccc1)N1CCN(Cc2ccncc2)CC1	none
COc1cccc(CN2CCN(C(=O)C(c3ccccc3)c3ccccc3)CC2)c1OC	none
S=C(NCc1ccco1)NC1CCCC1	none
